Data taken from PubChem BioAssay (EPA / NIEHS).
The source holds several records for some structures; these can differ, active in one and inactive in another. The source made the active and inactive calls. How the source made its calls: active means hit-call score of the fitted dose curve at least 0.9, where 1 is the maximum; inactive means score below 0.9.

Assay: ATG_E_Box_CIS: Attagene CIS-FACTORIAL HepG2 Assay for human Enhancer Box (E-box) (AID 2282936)
Details: HepG2 E-box cis-reporter transcription, actives raise or lower the signal
Description: ATG_CIS is a cell-based, multiplexed-readout assay that uses HepG2, a human liver cell line, with measurements taken at 24 hours after chemical dosing in a 24-well plate.ATG_E_Box_CIS is one of 52 assay component(s) measured or calculated from the ATG_CIS assay. It is designed to make measurements of mRNA induction, a form of inducible reporter, as detected with fluorescence intensity signals by Reverse transcription polymerase chain reaction (RT-PCR) and Capillary electrophoresis technology.Data from the assay component ATG_E_Box_CIS was analyzed into 1 assay endpoint. This assay endpoint, ATG_E_Box_CIS, was analyzed with bidirectional fitting relative to DMSO as the negative control and baseline of activity. Using a type of inducible reporter, measures of mRNA for gain or loss-of-signal activity can be used to understand the reporter gene at the transcription factor-level as they relate to the gene USF1. Furthermore, this assay endpoint can be referred to as a primary readout, because this assay has produced multiple assay endpoints where this one serves a reporter gene function. To generalize the intended target to other relatable targets, this assay endpoint is annotated to the dna binding intended target family, where the subfamily is basic helix-loop-helix protein.
Human liver HepG2 cells are transiently transfected with multiple reporter transcription units (MRTUs) in 6-well plates using FuGene 6 reagent (Roche; 3 ml FuGene/1 mg DNA). The MRTU constructs are regulated by a cis-regulating element (promoter). […] A major difference between the CIS and TRANS system is that in CIS activities of endogenous TFs are measured, whereas the TRANS assay evaluates changes in activities of exogenous, chimeric NR-Gal4 proteins. […] At the end of 24 hour incubation, total RNA was isolated using TriZol reagent (Invitrogen). The isolated RNA is then reverse-transcribed using oligo(dT) primer and Mo-MLV reverse transcriptase (Invitrogen) with DNAse I (Ambion) treatment for 30 min. The one-tenth of the produced cDNA was amplified by PCR using Taq DNA polymerase (Invitrogen) and two reporter sequence-specific primers. The PCR products were fluorescently labeled by primer extension with 6-arboxyfluorescein (6-FAM) 5'-labeled reporter sequence-specific primer (2 min at 95 C, 20 s at 68 C and 10 min at 72 C) and these products were digested with 5U of HpaI (New England Biolabs) for 2h at 37 C. The fragments were purified using Qiaquick PCR columns (Qiagen), analyzed on an ABI 3130xL genetic analyzer (Applied Biosystems) with peak positions identified by using a set of X-rhodamine (ROX)-labeled MapMarker1000 molecular weight standards (BioVentures). The raw capillary electrophoresis data was processed using Attagraph software (Attagene).

**Q.** For `ClCCCCl`, which outcome is on record?
**A.** inactive

**Q.** Which outcome does the source give for `Clc1cccc(Cl)c1Cl` here?
**A.** inactive

**Q.** Which outcome does the source give for `N#Cc1ccccc1Cl` here?
**A.** inactive

**Q.** With `O=NN1CCCCCC1` as the molecule, how does the outcome read?
**A.** inactive

**Q.** Which outcome does the source give for `O=C(NC(=O)c1c(F)cccc1F)Nc1ccc(Cl)cc1` here?
**A.** inactive

**Q.** Which outcome does the source give for `CCOP(=S)(OCC)Oc1ccc(Cl)cc1Cl` here?
**A.** inactive

**Q.** Which outcome does the source give for `NC(=O)c1ccc(N)nc1` here?
**A.** inactive

**Q.** For `Cc1cc(Cl)ccc1N`, which outcome is on record?
**A.** inactive

**Q.** For `O=C(CCl)Nc1ccccc1`, which AC50 is on record?
**A.** 73.5 µM (active)

**Q.** Which outcome does the source give for `O=[N+]([O-])c1cc([As](=O)(O)O)ccc1O` here?
**A.** inactive

**Q.** What does the source list for `O=c1oc2ccccc2c(O)c1C(CC(O)c1ccc(-c2ccc(Br)cc2)cc1)c1ccccc1` (stereo not given)?
**A.** outcome: inactive; AC50: 54.6 µM (active)

**Q.** With `CN(C)CCN(C)C` as the molecule, how does the outcome read?
**A.** inactive

**Q.** Which outcome does the source give for `Cc1cccc(N=Nc2ccc(N(C)C)cc2)c1` here?
**A.** inactive

**Q.** With `O=S(=O)(C(Cl)(Cl)Cl)C(Cl)(Cl)Cl` as the molecule, how does the AC50 read?
**A.** 14.7 µM (active)

**Q.** With `C=CCOC(F)(C(F)(F)F)C(F)(F)F` as the molecule, how does the outcome read?
**A.** inactive

**Q.** Which outcome does the source give for `Nc1c(Oc2ccccc2)cc(O)c2c1C(=O)c1ccccc1C2=O` here?
**A.** inactive

**Q.** Which outcome does the source give for `CC(F)(F)CC(F)(F)F` here?
**A.** inactive

**Q.** Which outcome does the source give for `CN(C)C(=S)S` here?
**A.** inactive

**Q.** With `CC1(C)[C@H](C(=O)O[C@H](C#N)c2cccc(Oc3ccccc3)c2)[C@@H]1/C=C(\Cl)C(F)(F)F` as the molecule, how does the outcome read?
**A.** inactive

**Q.** For `CCOC(=O)C(SP(=S)(OC)OC)c1ccccc1` (stereo not given), which outcome is on record?
**A.** inactive

**Q.** Which outcome does the source give for `C[C@@H]1O[C@@H](O[C@H]2C[C@@H](O)[C@]3(CO)[C@H]4[C@H](O)C[C@]5(C)[C@@H](C6=CC(=O)OC6)CC[C@]5(O)[C@@H]4CC[C@]3(O)C2)[C@H](O)[C@H](O)[C@H]1O` here?
**A.** inactive

**Q.** Which outcome does the source give for `Cc1cc(Cl)ccc1O` here?
**A.** inactive

**Q.** For `Nc1nc(N)nc(Cl)n1`, which outcome is on record?
**A.** inactive

**Q.** With `OC(Cc1ccccc1Cl)(Cn1cncn1)C1(Cl)CC1` (stereo not given) as the molecule, how does the outcome read?
**A.** inactive

**Q.** With `CCOC(=O)CC(=O)CCl` as the molecule, how does the AC50 read?
**A.** 128 µM (active)

**Q.** Which AC50 does the source give for `CC(=Cc1ccccc1)[N+](=O)[O-]` here?
**A.** 17 µM (active)

**Q.** With `O=C(NC(=O)c1c(F)cccc1F)Nc1cc(Cl)c(OC(F)(F)C(F)C(F)(F)F)cc1Cl` (stereo not given) as the molecule, how does the outcome read?
**A.** inactive

**Q.** With `CC[N+](CC)(CC)CC` as the molecule, how does the outcome read?
**A.** inactive

**Q.** For `O=[N+]([O-])c1ccc(Cl)c([N+](=O)[O-])c1`, which AC50 is on record?
**A.** 6.14 µM (active)

**Q.** For `O=C(O)COc1cc(Cl)c(Cl)cc1Cl`, which outcome is on record?
**A.** inactive

**Q.** With `Clc1cnc(Oc2ccc(Oc3ncc(Cl)cc3Cl)cc2)c(Cl)c1` as the molecule, how does the outcome read?
**A.** inactive

**Q.** For `O=c1nc(O)n(Cl)c(=O)n1Cl`, which outcome is on record?
**A.** inactive

**Q.** Which outcome does the source give for `CC(C)[C@@H](Nc1ccc(C(F)(F)F)cc1Cl)C(=O)OC(C#N)c1cccc(Oc2ccccc2)c1` (stereo not given in full) here?
**A.** inactive

**Q.** Which outcome does the source give for `CCOCn1c(-c2ccc(Cl)cc2)c(C#N)c(Br)c1C(F)(F)F` here?
**A.** inactive

**Q.** Which outcome does the source give for `CC(C)(C#N)N=NC(C)(C)C#N` here?
**A.** inactive

**Q.** Which outcome does the source give for `C=CC(=O)NC(C)(C)CC(C)=O` here?
**A.** inactive

**Q.** Which outcome does the source give for `O=C(NC(=O)c1c(F)cccc1F)Nc1cc(Cl)c(F)c(Cl)c1F` here?
**A.** inactive

**Q.** With `CCOC(=O)OC1=C(c2cc(C)ccc2C)C(=O)NC12CCC(OC)CC2` (stereo not given) as the molecule, how does the outcome read?
**A.** inactive

**Q.** With `C=CCOC(N)=O` as the molecule, how does the outcome read?
**A.** inactive
